# Assays:
# Test in all cases: DAPPL (digital affinity profiling via proximity ligation, sequencing); 10 mM Tris-HCl pH 7.5, 50 mM NaCl, 1 mM DTT, 4% glycerol, room temperature, 30 min; GST-TFs on glutathione beads, 16-mer random dsDNA library, 0.1% formaldehyde crosslink after washing; high values mean tight binding
# Settings in all cases: protein: recombinant; tags: N-terminal GST; dsDNA, one strand shown
# FEV = biological target: T1, FEV (Homo sapiens, UniProt Q99581 1-238)
# T1 sequence: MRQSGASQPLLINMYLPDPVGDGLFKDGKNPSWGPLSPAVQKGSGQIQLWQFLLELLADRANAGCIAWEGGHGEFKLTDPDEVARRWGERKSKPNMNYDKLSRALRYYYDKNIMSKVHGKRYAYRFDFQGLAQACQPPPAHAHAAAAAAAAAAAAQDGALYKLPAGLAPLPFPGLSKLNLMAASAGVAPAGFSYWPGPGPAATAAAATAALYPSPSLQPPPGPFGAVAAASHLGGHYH
# In short: (§1)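 After expression in yeast as GST fusions, human transcription factors were bound to glutathione beads, DNA-barcoded and mixed with a tag-only sample. The pools were incubated with 200 nmole of a 16-mer random double-stranded DNA library in Tris/NaCl/DTT/glycerol buffer (30 min, room temperature), washed and crosslinked with 0.1% formaldehyde. Proximity ligation with BsaI/T4 ligase ran for 1 h at 37 °C, before PCR amplification and sequencing on an Illumina NextSeq500. Binding signal is a hexamer's read frequency for a factor divided by its frequency for the tag-only sample.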
# ETV5 = ETV5 (Homo sapiens, UniProt P41161 1-510)
# In short: as §1
# SPIC = biological target: T2, SPIC (Homo sapiens, UniProt Q8N5J4 1-248)
# T2 sequence: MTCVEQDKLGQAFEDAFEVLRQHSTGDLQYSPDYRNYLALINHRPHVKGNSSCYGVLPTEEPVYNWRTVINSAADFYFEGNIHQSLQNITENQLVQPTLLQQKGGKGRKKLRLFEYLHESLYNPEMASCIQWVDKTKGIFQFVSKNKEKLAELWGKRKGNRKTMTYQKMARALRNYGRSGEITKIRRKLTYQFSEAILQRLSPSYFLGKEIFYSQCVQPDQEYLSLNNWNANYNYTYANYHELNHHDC
# In short: as §1
# ELF4 = ELF4 (Homo sapiens, UniProt Q99607 1-663)
# In short: as §1
# ELK4 = biological target: T3, ELK4 (Homo sapiens, UniProt P28324-2 1-405)
# T3 sequence: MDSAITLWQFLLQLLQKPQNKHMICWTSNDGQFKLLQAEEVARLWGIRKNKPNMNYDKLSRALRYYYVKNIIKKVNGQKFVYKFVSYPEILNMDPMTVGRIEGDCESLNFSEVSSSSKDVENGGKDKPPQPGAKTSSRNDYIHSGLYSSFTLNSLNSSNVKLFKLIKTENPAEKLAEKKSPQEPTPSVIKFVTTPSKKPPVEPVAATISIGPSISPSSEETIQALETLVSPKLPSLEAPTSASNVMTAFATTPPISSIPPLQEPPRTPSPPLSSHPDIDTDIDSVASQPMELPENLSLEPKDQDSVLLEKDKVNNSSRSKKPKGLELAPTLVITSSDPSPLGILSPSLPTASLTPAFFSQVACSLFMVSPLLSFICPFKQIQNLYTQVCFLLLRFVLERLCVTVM
# In short: as §1
# ETV2 = biological target: T4, ETV2 (Homo sapiens, UniProt O00321 1-342)
# T4 sequence: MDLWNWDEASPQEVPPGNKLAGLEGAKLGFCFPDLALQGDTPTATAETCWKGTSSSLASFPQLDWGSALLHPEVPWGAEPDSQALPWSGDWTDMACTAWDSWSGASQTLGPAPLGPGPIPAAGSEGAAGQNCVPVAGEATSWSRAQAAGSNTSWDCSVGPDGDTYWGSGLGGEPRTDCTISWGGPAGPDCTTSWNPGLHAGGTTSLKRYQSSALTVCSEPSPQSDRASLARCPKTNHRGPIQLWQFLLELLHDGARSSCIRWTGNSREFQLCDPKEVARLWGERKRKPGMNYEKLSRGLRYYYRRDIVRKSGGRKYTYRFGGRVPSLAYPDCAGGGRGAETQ
# In short: as §1
# ELF3 = biological target: T5, ELF3 (Homo sapiens, UniProt P78545 1-371)
# T5 sequence: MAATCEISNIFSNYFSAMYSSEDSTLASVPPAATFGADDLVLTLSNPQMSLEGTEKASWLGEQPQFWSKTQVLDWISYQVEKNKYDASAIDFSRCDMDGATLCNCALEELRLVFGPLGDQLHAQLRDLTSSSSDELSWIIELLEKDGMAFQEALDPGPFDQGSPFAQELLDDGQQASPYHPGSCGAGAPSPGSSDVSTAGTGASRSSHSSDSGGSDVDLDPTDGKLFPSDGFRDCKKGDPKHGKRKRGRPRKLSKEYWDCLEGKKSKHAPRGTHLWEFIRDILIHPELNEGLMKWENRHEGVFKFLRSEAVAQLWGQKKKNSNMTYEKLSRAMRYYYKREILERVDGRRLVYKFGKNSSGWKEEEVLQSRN
# In short: as §1
# ETV1 = ETV1 (Homo sapiens, UniProt P50549 1-477)
# In short: as §1
# ERF = biological target: T6, ERF (Homo sapiens, UniProt P50548 1-548)
# T6 sequence: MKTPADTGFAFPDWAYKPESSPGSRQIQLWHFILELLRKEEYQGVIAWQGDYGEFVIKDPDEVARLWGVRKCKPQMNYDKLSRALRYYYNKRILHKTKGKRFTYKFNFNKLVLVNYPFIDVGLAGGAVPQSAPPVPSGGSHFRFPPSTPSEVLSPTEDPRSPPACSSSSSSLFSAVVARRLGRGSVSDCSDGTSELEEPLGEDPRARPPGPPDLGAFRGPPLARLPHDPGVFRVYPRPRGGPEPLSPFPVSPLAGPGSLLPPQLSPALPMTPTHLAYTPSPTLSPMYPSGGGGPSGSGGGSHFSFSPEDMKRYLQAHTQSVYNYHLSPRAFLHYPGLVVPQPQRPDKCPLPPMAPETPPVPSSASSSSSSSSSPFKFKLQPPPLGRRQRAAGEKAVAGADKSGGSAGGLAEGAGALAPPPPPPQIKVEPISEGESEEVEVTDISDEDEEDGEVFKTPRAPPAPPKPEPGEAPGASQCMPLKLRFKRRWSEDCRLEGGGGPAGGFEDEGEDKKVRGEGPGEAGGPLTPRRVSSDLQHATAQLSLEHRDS
# In short: as §1
# ETV3L = biological target: T7, ETV3L (Homo sapiens, UniProt Q6ZN32 1-361)
# T7 sequence: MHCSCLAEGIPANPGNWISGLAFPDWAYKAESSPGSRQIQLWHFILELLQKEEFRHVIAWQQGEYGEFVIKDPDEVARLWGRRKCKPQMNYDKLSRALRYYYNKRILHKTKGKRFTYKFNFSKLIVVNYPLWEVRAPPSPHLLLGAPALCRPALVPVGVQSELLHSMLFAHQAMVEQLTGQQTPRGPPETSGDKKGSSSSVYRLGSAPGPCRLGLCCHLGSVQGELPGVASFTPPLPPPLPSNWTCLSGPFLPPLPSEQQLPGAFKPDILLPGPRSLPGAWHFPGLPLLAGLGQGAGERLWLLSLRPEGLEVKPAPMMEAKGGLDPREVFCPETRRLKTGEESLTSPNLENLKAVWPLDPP
# In short: as §1
# ETS2 = biological target: T8, ETS2 (Homo sapiens, UniProt P15036 1-469)
# T8 sequence: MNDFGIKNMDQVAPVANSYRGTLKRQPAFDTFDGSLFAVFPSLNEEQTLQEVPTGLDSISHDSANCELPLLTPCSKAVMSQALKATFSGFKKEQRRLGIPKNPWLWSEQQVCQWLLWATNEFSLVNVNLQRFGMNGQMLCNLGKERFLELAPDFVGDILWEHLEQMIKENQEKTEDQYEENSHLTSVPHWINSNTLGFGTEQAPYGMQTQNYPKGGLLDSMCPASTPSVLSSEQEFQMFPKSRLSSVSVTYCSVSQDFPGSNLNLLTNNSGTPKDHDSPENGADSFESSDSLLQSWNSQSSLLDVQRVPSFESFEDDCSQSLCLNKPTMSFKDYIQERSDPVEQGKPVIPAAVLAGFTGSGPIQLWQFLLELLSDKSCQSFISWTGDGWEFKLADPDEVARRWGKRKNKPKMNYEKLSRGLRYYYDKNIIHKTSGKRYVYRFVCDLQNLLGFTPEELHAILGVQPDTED
# In short: as §1
# SPDEF = biological target: T9, SPDEF (Homo sapiens, UniProt O95238 1-335)
# T9 sequence: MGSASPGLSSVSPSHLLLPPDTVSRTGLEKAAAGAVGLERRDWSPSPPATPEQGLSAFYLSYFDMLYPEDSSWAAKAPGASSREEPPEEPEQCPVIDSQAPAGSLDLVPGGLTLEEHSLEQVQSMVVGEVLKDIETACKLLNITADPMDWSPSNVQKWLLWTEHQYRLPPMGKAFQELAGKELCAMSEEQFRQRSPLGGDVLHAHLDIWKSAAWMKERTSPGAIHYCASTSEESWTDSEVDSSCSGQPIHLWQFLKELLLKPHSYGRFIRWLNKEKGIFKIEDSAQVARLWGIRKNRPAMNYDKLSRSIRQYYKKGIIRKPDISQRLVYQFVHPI
# In short: as §1
# ELF5 = biological target: T10, ELF5 (Homo sapiens, UniProt Q9UKW6-2 1-255)
# T10 sequence: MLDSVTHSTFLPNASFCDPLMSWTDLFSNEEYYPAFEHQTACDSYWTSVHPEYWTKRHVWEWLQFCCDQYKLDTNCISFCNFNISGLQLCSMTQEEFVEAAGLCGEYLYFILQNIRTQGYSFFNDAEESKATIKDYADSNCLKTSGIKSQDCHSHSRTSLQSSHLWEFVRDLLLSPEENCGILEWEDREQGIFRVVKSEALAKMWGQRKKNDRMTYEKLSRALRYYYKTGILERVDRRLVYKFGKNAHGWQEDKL
# In short: as §1
# ETV3 = biological target: T11, ETV3 (Homo sapiens, UniProt P41162-2 1-143)
# T11 sequence: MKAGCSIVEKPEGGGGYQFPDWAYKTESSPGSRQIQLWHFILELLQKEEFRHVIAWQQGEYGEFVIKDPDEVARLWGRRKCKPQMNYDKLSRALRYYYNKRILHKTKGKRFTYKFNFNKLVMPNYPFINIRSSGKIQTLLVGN
# In short: as §1
# ETV6 = ETV6 (Homo sapiens, UniProt P41212 1-452)
# In short: as §1
# ETV7 = biological target: T12, ETV7 (Homo sapiens, UniProt Q9Y603 1-341)
# T12 sequence: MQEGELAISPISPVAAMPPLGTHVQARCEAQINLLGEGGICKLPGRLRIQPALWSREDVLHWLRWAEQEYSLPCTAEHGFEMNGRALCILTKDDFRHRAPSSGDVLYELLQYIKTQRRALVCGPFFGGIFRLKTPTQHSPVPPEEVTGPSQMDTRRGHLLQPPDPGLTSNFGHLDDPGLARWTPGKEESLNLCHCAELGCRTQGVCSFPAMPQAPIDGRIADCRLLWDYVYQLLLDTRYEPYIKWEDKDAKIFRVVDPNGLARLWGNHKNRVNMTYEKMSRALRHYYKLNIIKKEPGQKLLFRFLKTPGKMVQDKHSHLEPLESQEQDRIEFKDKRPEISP
# In short: as §1
# ETV6, sequence (P41212 whole entry): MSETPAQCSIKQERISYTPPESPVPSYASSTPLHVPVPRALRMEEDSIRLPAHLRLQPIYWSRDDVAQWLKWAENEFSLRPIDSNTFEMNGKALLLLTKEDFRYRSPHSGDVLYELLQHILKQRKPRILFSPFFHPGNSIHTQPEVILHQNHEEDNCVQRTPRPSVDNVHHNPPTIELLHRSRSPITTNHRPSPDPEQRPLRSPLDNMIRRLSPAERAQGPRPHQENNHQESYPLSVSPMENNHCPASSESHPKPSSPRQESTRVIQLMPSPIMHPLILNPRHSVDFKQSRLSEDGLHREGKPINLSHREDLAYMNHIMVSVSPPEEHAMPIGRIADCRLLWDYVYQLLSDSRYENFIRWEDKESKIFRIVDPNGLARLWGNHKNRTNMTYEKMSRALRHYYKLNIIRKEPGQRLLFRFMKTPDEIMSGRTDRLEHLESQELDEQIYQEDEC
# ETV5, sequence (P41161 whole entry): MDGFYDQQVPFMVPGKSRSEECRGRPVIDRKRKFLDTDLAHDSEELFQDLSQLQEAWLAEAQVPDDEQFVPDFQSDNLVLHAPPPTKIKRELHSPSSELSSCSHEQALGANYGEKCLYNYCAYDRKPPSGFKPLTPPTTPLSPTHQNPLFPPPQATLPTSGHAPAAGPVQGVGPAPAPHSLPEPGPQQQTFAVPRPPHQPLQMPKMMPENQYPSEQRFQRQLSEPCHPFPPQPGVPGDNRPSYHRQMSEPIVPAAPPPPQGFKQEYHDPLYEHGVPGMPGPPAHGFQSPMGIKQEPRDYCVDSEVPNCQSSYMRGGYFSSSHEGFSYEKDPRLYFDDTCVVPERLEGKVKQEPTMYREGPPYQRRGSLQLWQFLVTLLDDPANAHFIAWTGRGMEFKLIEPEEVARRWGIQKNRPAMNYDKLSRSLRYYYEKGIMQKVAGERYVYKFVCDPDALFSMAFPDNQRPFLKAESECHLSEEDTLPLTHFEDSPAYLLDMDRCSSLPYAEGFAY
# ELF4, sequence (Q99607 whole entry): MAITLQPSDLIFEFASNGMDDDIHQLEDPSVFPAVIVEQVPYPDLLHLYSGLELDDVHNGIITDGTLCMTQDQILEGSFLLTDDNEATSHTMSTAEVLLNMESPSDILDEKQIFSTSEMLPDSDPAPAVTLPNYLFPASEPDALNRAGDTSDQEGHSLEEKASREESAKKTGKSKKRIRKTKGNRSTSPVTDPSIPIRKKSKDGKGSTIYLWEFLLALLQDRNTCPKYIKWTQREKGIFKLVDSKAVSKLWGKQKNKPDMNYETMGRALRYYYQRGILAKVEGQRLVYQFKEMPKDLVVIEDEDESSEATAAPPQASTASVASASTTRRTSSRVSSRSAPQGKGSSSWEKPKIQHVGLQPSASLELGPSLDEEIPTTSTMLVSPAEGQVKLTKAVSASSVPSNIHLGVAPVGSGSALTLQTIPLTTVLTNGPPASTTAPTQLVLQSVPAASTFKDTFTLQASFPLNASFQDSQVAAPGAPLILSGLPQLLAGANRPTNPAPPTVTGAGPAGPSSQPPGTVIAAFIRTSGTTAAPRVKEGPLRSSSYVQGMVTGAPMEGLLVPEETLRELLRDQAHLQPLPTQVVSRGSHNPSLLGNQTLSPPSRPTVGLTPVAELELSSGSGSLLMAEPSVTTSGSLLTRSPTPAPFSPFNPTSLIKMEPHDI
# ETV1, sequence (P50549 whole entry): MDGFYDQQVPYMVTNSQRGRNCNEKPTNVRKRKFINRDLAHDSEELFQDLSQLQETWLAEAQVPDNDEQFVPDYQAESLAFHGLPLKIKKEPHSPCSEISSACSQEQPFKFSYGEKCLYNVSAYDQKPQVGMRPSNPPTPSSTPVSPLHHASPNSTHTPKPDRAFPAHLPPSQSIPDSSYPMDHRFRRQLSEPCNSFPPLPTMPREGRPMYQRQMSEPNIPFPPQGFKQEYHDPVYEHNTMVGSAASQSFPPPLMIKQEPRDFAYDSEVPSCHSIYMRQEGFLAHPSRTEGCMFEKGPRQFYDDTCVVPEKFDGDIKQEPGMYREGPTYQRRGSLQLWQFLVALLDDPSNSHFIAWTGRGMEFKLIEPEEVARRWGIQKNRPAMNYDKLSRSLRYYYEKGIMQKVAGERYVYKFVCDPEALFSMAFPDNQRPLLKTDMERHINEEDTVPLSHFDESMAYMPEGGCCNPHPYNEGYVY
Sequence,binding signal (FEV),binding signal (ETV5),binding signal (SPIC),binding signal (ELF4),binding signal (ELK4),binding signal (ETV2),binding signal (ELF3),binding signal (ETV1),binding signal (ERF),binding signal (ETV3L),binding signal (ETS2),binding signal (SPDEF),binding signal (ELF5),binding signal (ETV3),binding signal (ETV6),binding signal (ETV7)
CACACG,"1.14 fold enrichment (6-mer frequency, TF over GST control)","1.11 fold enrichment (6-mer frequency, TF over GST control)","1.15 fold enrichment (6-mer frequency, TF over GST control)","1.18 fold enrichment (6-mer frequency, TF over GST control)","1.17 fold enrichment (6-mer frequency, TF over GST control)","1.24 fold enrichment (6-mer frequency, TF over GST control)","1.07 fold enrichment (6-mer frequency, TF over GST control)","1.16 fold enrichment (6-mer frequency, TF over GST control)","1.12 fold enrichment (6-mer frequency, TF over GST control)","1.21 fold enrichment (6-mer frequency, TF over GST control)","1.12 fold enrichment (6-mer frequency, TF over GST control)","1.16 fold enrichment (6-mer frequency, TF over GST control)","1.04 fold enrichment (6-mer frequency, TF over GST control)","1.1 fold enrichment (6-mer frequency, TF over GST control)","1.18 fold enrichment (6-mer frequency, TF over GST control)",
CGACGT,"1.09 fold enrichment (6-mer frequency, TF over GST control)","1.12 fold enrichment (6-mer frequency, TF over GST control)","1.05 fold enrichment (6-mer frequency, TF over GST control)","1.21 fold enrichment (6-mer frequency, TF over GST control)","1.15 fold enrichment (6-mer frequency, TF over GST control)","1.49 fold enrichment (6-mer frequency, TF over GST control)","1.09 fold enrichment (6-mer frequency, TF over GST control)","1.05 fold enrichment (6-mer frequency, TF over GST control)","1.17 fold enrichment (6-mer frequency, TF over GST control)",,"1.05 fold enrichment (6-mer frequency, TF over GST control)","1.02 fold enrichment (6-mer frequency, TF over GST control)","1.11 fold enrichment (6-mer frequency, TF over GST control)","1.09 fold enrichment (6-mer frequency, TF over GST control)","1.08 fold enrichment (6-mer frequency, TF over GST control)","1.2 fold enrichment (6-mer frequency, TF over GST control)"
CTGCAG,"1.1 fold enrichment (6-mer frequency, TF over GST control)","1.11 fold enrichment (6-mer frequency, TF over GST control)","1.37 fold enrichment (6-mer frequency, TF over GST control)","1.17 fold enrichment (6-mer frequency, TF over GST control)","1.26 fold enrichment (6-mer frequency, TF over GST control)","1.3 fold enrichment (6-mer frequency, TF over GST control)","1.02 fold enrichment (6-mer frequency, TF over GST control)",,"1.07 fold enrichment (6-mer frequency, TF over GST control)","1.18 fold enrichment (6-mer frequency, TF over GST control)","1.18 fold enrichment (6-mer frequency, TF over GST control)","1.1 fold enrichment (6-mer frequency, TF over GST control)","1.09 fold enrichment (6-mer frequency, TF over GST control)","1.07 fold enrichment (6-mer frequency, TF over GST control)","1.11 fold enrichment (6-mer frequency, TF over GST control)","1.13 fold enrichment (6-mer frequency, TF over GST control)"

# — article PMC7862700, “An all-to-all approach to the identification of sequence-specific readers for epigenetic DNA modifications on cytosine”
